Most compounds without a hit are left out; they make up all but 9.6% or so of the library.
bCat KO growth: beta-catenin-lacking colon tumor cell growth suppression; AID 818; hit rate 1.5% among 140,000; HCT116 beta-catenin knockout viability, CellTiter-Glo, 60 h; active compounds read low; viability, % at 10 µM;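 active = viability at or under a set limit, the compound median less 4 SD, cut at about 6% in these data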
PTEN del growth: suppresses growth of cells with PTEN deletion. HCT116 PTEN-null viability, CellTiter-Glo, 60 h; active compounds read low. viability, % at 10 µM. hit rate 1.2% among 140,000. AID 827;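 active = viability at or below a set limit, 4 SD under the median of all tested compounds, cut at about 3.7% in these data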;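 note: PTEN knockout HCT116 line with beta catenin targeted HCT116 as companion control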
Lmaj promast: inhibitors of Leishmania major promastigote growth; Leishmania major promastigotes, resazurin fluorescence viability; inhibition, % at 10 µM; hit rate 9% among 200,000; in the data active = inhibition above about 50%;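 note: promastigotes grown with compound for 44 hours at 28 °C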
Autophagy mod: modulators of autophagy; calls only at 10 µM (by protocol); AID 463193; MEF GFP-LC3 puncta imaging; test concentration mostly 10 µM; hit rate 0.98% among 190,000;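 active = percentage of spot-positive cells more than 3 SD above its plate mean, without a fluorescence outlier flag or 80% toxicity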
Insulin prom inh: TRM-6 insulin promoter activity inhibition; TRM-6 cells (human fetal islet line), insulin promoter-eGFP reporter, imaging; reporter expression induced with tamoxifen; inhibition, % at 2 µM; hit rate 0.9% among 130,000;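 active = inhibition above the mean plus 3 SD, with well images judged a real hit on visual review, cut at about 60% in these data, passing the limit was not always enough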
Insulin prom up: MIN6 insulin promoter up-regulation; hit rate 0.3% among 190,000; AID 1625; z-score at 5 µM; MIN6 insulin promoter-GFP reporter, high-content imaging; active compounds read high;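 active = z-score above 3 at 5 µM with at least 500 cells counted in the well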
Each line names hits and unclear results; the compound was inactive in the other large screens.

CC(C(=O)NC1CCCc2ccccc21)N1CCN(c2ccc(F)cc2)CC1 (stereo unspecified)	Lmaj promast 70 (no result: Insulin prom inh)
CCOC(=O)c1ccc(S(=O)(=O)NCC(c2ccc(N(C)C)cc2)c2c[nH]c3ccccc23)cc1 (stereo unspecified)	none
Nc1nnnn1/N=C/c1cc(Cl)cc(Cl)c1OCc1ccc(Cl)cc1Cl	bCat KO growth 3.2, Autophagy mod active
Cc1ccc(C)c(NC(=S)c2ccccn2)c1	bCat KO growth 2.7, PTEN del growth 3.8, Lmaj promast 98.3
CCC1CCCCN1S(=O)(=O)c1ccc(NC(=O)c2cccs2)cc1 (stereo unspecified)	none
Cc1cccc(NC(=O)CC23CC4CC(C2)CC(n2nnc(C)n2)(C4)C3)c1	Lmaj promast 55
C(#Cc1ccccc1)C[N+]1(CC#Cc2cccc3ccccc23)CCCC1	Lmaj promast 100, Insulin prom up inconclusive
O=C(NCc1ccccc1)c1nc(-c2cccs2)no1	none (no result: bCat KO growth, PTEN del growth)
O=C(COc1ccc(C(=O)c2ccccc2)cc1)NC1CCCCC1	Lmaj promast 53
O=C(N/N=C/c1ccccc1OCc1ccccc1)c1cccnc1	Lmaj promast 75
O=c1c2[nH]c3ccc(F)cc3c2ncn1CC1CCCO1 (stereo unspecified)	none (no result: bCat KO growth, PTEN del growth, Lmaj promast, Autophagy mod, Insulin prom inh)
NCCc1nnc(SCc2ccccc2Cl)o1	none (no result: bCat KO growth, PTEN del growth, Lmaj promast, Autophagy mod, Insulin prom inh)
Cn1c(=O)c2c(nc(NCC3CCCO3)n2Cc2ccccc2)n(C)c1=O (stereo unspecified)	Insulin prom inh 81
COc1cc(C#CC#CCN2CCCCC2)ccc1O	Lmaj promast 86 (no result: Insulin prom up)
CN(C)CCN(C)Cc1ccc2c(c1)Cc1ccccc1-2	none (no result: bCat KO growth, PTEN del growth, Lmaj promast, Autophagy mod, Insulin prom inh)
c1ccc(-c2ccccc2OCCCN2CCOCC2)cc1	none (no result: bCat KO growth, PTEN del growth, Insulin prom inh)
COc1ccc(-c2cn3cc(Br)cnc3n2)cc1	none (no result: bCat KO growth, PTEN del growth, Insulin prom up)
COc1ccc(C(=O)/C(=C/O)N=Nc2ccc(F)cc2)cc1	Lmaj promast 61.5 (no result: bCat KO growth, PTEN del growth, Insulin prom inh)
Cc1nn(Cc2ccccc2)c2c1C(c1ccc(Cl)cc1)C(C#N)=C(N)O2 (stereo unspecified)	Lmaj promast 85 (no result: Insulin prom up)
CC(C)OCCCNC(=O)CN1C(=O)/C(=C/c2ccccc2)Sc2ccccc21	Lmaj promast 58.9
N#CC1=C(N)Oc2cc(N)ccc2C1c1ccc(F)cc1 (stereo unspecified)	none
C[C@@H]1CN(CCCn2c3ccccc3c3ccccc32)C[C@H](C)N1	none (no result: bCat KO growth, PTEN del growth, Lmaj promast, Autophagy mod, Insulin prom inh)
COc1ccc2oc(=O)c(-c3csc(Nc4cccc(O)c4)n3)cc2c1	Lmaj promast 99
CCc1ccc(OCCOCC(O)CNC(C)(C)C)cc1 (stereo unspecified)	none (no result: Insulin prom inh)
Cc1cc(C)c2nc(N)sc2c1	none
Nc1[nH]n2c(=O)cc(-c3ccccc3)nc2c1N=Nc1ccc(S(N)(=O)=O)cc1	none (no result: bCat KO growth, PTEN del growth, Insulin prom up)
Cc1c(O)nc2sc3ccccc3n2c1=O	none (no result: bCat KO growth, PTEN del growth, Lmaj promast, Autophagy mod, Insulin prom inh)
CCCCN(C)CCNC(=O)c1nn(-c2ccc(OC)cc2)c(=O)c2c1c1ccccc1n2C	Autophagy mod active (no result: bCat KO growth, PTEN del growth, Insulin prom inh, Insulin prom up)
Cc1ccccc1OCc1nnc(SCC(=O)Nc2c(C)n(C)n(-c3ccccc3)c2=O)n1-c1ccccc1	Lmaj promast 59
O=S(=O)(c1ccccc1)N1CCN(C2CCCCCCC2)CC1	none
CCOC(=O)Cn1cc(/C=N/NC(=O)c2ccc(C#N)cc2F)c2ccccc21	none (no result: Insulin prom up)
COc1ccc(NC(=O)CN(c2ccc([N+](=O)[O-])cc2)S(=O)(=O)c2ccccc2)cc1	none
CC1C(=O)C(C)C(c2ccco2)NC1c1ccco1 (stereo unspecified)	none (no result: Insulin prom inh)
C/C(=N\NC(N)=O)c1cccc(Cl)c1	Lmaj promast 83
CC(CCc1ccccc1)NC(=O)CSc1nnnn1C (stereo unspecified)	none
O=C(CCC(=O)N1CCN(S(=O)(=O)c2ccc(Cl)cc2)CC1)Nc1ccc(Cl)cc1Cl	none
CC1CC(C)CN(C(=O)CSc2nnc(-c3ccc(Cl)cc3)o2)C1 (stereo unspecified)	none (no result: Insulin prom inh)
O=S1(=O)N=C(SCCO)c2ccccc21	none
Cc1cccc(C)c1OCCCN1CCCC1	none
Cn1c(=O)n(CC(=O)OCc2ccccc2)c(=O)c2c1nc1n2CCCN1C1CCCCC1	none (no result: bCat KO growth, PTEN del growth, Insulin prom up)
CC(C)CN=c1cc(-c2ccccc2)oc2ccc(Cl)cc12	none
O=C1CC(c2cccc([N+](=O)[O-])c2)c2ccc3ccccc3c2N1 (stereo unspecified)	none (no result: Insulin prom inh)
CC(C)c1ccc(C2C3CSCC=C3C(C#N)=C(N)C2(C#N)C#N)cc1 (stereo unspecified)	Lmaj promast 98 (no result: Insulin prom up)
O=C(Cn1cnc2cc([N+](=O)[O-])ccc2c1=O)Nc1cccc2ccccc12	none (no result: bCat KO growth, PTEN del growth, Lmaj promast, Autophagy mod, Insulin prom inh)
Cc1ccc(SCc2[nH]nc3c2C(C(C)C)C(C#N)=C(N)O3)cc1 (stereo unspecified)	none
COc1ccc(CN(CCN(C)C)Cc2ccccc2)c(OC)c1	Lmaj promast 99.8 (no result: Insulin prom up)
O=C(CSc1nnc(CNc2ccc(F)cc2)o1)N1c2ccccc2Sc2ccccc21	Lmaj promast 65 (no result: Insulin prom up)
Cc1ccc(N2C(N)=C(C#N)C(c3ccsc3)C3=C2CC(C)(C)CC3=O)cc1 (stereo unspecified)	Lmaj promast 72.5
COc1cc(-c2cc(C(=O)Nc3c(Cl)cc(Cl)cc3Cl)c3ccccc3n2)cc(OC)c1OC	Lmaj promast 81.3
CC(Cc1cccs1)NC(=O)Nc1ccc(Cl)c(Cl)c1 (stereo unspecified)	Lmaj promast 61
CCOc1cccc(OCCCCN2CCCCC2)c1	Lmaj promast 97 (no result: Insulin prom inh)
Cc1ccc(CNCC(=O)Nc2ccc(N3CCOCC3)cc2)cc1	none (no result: bCat KO growth, PTEN del growth, Lmaj promast, Autophagy mod, Insulin prom inh)
O=C(NC1CCCCC1)C(c1ccncc1)N(Cc1ccccc1)C(=O)c1ccc(-c2ccccc2)[nH]1 (stereo unspecified)	Lmaj promast 99
Clc1cccc(Oc2ncc(CN3CCOCC3)s2)c1	Lmaj promast 62
Cc1ccc(NC(=O)ON=C2CCCC2)cc1	Lmaj promast 84.2
COc1cccc(/C=N/NC(=O)c2cc3c(OC)cccc3[nH]2)c1OC	none
COc1ccc(/C=C2\CCCC(C(=O)C(F)(F)F)=C2O)cc1	none
COc1ccccc1NC(=S)N(Cc1ccccn1)Cc1ccccc1Cl	none (no result: bCat KO growth, PTEN del growth, Insulin prom inh)
O=C(N/N=C/c1cccs1)c1cncc(Br)c1	none (no result: bCat KO growth, PTEN del growth, Insulin prom inh)
COc1cccc(OC)c1CN1CCCC(C(=O)c2ccccc2SC)C1 (stereo unspecified)	Lmaj promast 65 (no result: bCat KO growth, PTEN del growth, Insulin prom up)
OCCC1CN(Cc2cccc(-n3cccn3)c2)CCN1Cc1ccccc1 (stereo unspecified)	Lmaj promast 79 (no result: bCat KO growth, PTEN del growth, Insulin prom inh)

Compound activity deposited in PubChem by several laboratories.
